# Inconclusive results are not listed. A number with no mark means an inactive call. The call rests on the fitted dose curve; in most records, active means well fitted activation curve with a large enough effect; inconclusive means small, poorly fitted or top-dose-only effect; inactive means no such curve, though single readings can be large or run the other way.
# Test: qHTS assay for re-activators of p53 using a Luc reporter: Hit Validation with no p53 Expressed; further: 0% is about no effect
# Details: p53-null cells, luciferase reporter counter-screen; series mostly up to 46.1 µM; activity change, positive = activation: at the top concentration
# In short: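 Without p53 expression, cells (1000/well, Opti-MEM + 10% FBS) were exposed 24 h at 37 deg C to compounds in a 1:5 series from 10 mM stock (top 46.1 µM in well). Luminescent signal read 10 min after Amplite addition; actives flag unspecific activation.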
row,Structure (SMILES),"activity change, positive = activation [%]"
1,N=C1C(c2nc3ccccc3s2)=C(O)CN1Cc1ccccc1,-9.16
2,O=C(N/N=C/c1cn(-c2ccccc2)nc1-c1cc2ccccc2o1)c1ccccc1Br,41.5
3,Cc1ccc2nc(-c3ccc(NC(=O)CCN4C(=O)c5ccccc5C4=O)cc3)sc2c1,90.2
4,Clc1cccc(Cl)c1CSc1nnc2ccccn12,-2.02
5,COC(=O)c1c(C)[nH]c(C(=O)/C=C/c2ccccc2)c1C,1.34
6,COc1ccccc1C(=O)CSc1nccn1C,68.7
7,COc1ccc2c(=O)c(-c3nc(C)cs3)coc2c1,-21.3
8,COc1ccc(C(=O)Nc2nnc(C(F)(F)F)s2)cc1,-57.8
9,COc1ccc(/C(O)=C2/C(=O)C(=O)N(CCN3CCOCC3)C2c2ccccn2)cc1 (stereo unspecified),-41.2
10,Cc1ccc(-c2nnc(SCC(=O)Nc3ccccc3F)o2)cc1,-77.1
11,CCOC(=O)C1=C(C)Nc2ncnn2C1c1c[nH]c2ccccc12 (stereo unspecified),13.4
12,Cc1ccc2cc3c(N)c(C(=O)N4CCOCC4)sc3nc2c1,61.4
13,O=C(NNc1c2ccccc2nc2ccccc12)c1ccc(O)cc1,9.35
14,CN1CCN(C2=C(Cl)C(=O)N(Cc3ccccc3)C2=O)CC1,-21.3
15,c1ccc(-c2cn3nc(-c4ccccc4)cnc3n2)cc1,50.2
16,CCS(=O)(=O)NCCc1csc(-c2ccccc2)n1,-21.3
17,O=C(NCCC1=CCCCC1)c1ccc(F)c(S(=O)(=O)N2CCOCC2)c1,13.5
18,COc1cc(C(=O)NCC(=O)Nc2c(C)cccc2C)ccc1OCc1ccccc1,-7.54
19,CC(=O)c1cccc(NC(=O)c2sc(Cl)nc2C)c1,-42.3
20,O=C(Nc1ccc2c(c1)CCC2)c1ccccc1,24.9
21,FC(F)(F)c1nnc2c(Sc3ccccn3)nc3ccccc3n12,66.9
